Test results published in PubChem BioAssay.
Potency and affinity values are given separately. Inconclusive results are not listed. A call without a number means that no potency is given here. Calls of active or inactive are those of the source.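 The calls were made as follows: active = fitted half-maximal concentration for viability loss no higher than twice the top valid dose, in every repeat run; inconclusive = repeat runs disagree, flat partial loss, or poor curve fit; inactive = the rest.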

experiment: IOSE-T80 viability loss, PAX8-independent line – cell-based, cherry-pick, selectivity assay for PAX8 inhibitor project, dose response (AID 687032); conditions: CellTiterGlo ATP luminescence, 96 h; series mostly up to 35 µM;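 also: cells exposed to compound for 96 h before reading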

SMILES | outcome
Brc1ccc2nc(-c3ccc(CN4CCC(c5nc6ccccc6[nH]5)CC4)cc3)c(-c3ccccc3)nc2c1 | inactive
O=C(C#Cc1ccccc1)c1ccco1 | inactive
CC[C@@H](C)[C@H](CNC)NC[C@@H](Cc1cccc2ccccc12)NCCc1cccc(C(F)(F)F)c1 | inactive
